Screens deposited in PubChem by National Center for Advancing Translational Sciences (NCATS).
This is a sample that favours compounds with a hit; in the whole collection about 14% have one here.
HCMV antiviral: inhibitors of human cytomegalovirus; HFF cells, HCMV-luciferase reporter, 72 h; stronger effect = lower value; 410,000 tested, 4.5% active; activity change, negative = inhibition, % at 57.5 µM; AID 1259415; in the data active = activity change below about -60%; inconclusive = no clear call, values can overlap the other calls; inactive = above about -39%
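Steps: HFFs plated, 16 h 37C; compounds added; HCMV-luciferase added to MOI 1 PFU/cell; 72 h 37C; OneGlo reagent, 5 min room temperature; luminescence read, normalized to controls.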
Pf growth 96h: P. falciparum growth inhibition at 96 hours. 320,000 tested, 6.9% active. AID 504834. P. falciparum luciferase reporter growth, 96 h. Potency, µM (doses to about 28.7 µM), usual class: inhibitors
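Infected RBCs, 2% Hct / 0.05% parasitemia final; luciferase-reporter P. falciparum; cpd 96 h, 37 C, 5% CO2; luciferase detection reagent; luminescence.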
Pf growth 48h: inhibits P. falciparum growth in the first generation, 48 h; P. falciparum luciferase growth in erythrocytes, 48 h; Potency, µM (highest dose often 28.7 µM), most hits filed as inhibitors; 310,000 tested, 5.9% active; AID 504832
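Parasite viability was followed by luminescence of a genomically integrated firefly luciferase. Cultures held 0.1% parasitemia at 2% hematocrit (final), incubated under 5% CO2 at 37 C.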
Giardia FBPA inh: inhibitors of Giardia lamblia fructose-1,6-bisphosphate aldolase; A8B2U2; Potency, µM (doses to about 59.6 µM), usual class: inhibitors; AID 2451; 290,000 tested, 0.71% active; purified Giardia FBPA; also: nearly all actives have a fitted effect of over 55% in size
Target sequence (A8B2U2 whole entry, looked up): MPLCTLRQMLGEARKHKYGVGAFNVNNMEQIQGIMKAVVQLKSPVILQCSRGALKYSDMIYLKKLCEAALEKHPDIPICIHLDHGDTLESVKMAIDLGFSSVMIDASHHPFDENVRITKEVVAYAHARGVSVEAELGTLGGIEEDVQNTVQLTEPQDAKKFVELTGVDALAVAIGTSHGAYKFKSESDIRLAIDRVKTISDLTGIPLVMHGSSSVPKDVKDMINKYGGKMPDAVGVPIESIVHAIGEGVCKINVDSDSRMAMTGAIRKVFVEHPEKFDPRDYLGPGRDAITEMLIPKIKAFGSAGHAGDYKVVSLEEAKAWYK
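Giardia FBPA (40 nM reagent) was preincubated 10 min at RT with compound (up to 57.5 uM final), then substrate plus GAPDH/TPI/NAD/arsenate coupling system with diaphorase/resazurin was added; resorufin fluorescence (525/598 nm) was read after 20 min.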
Sm TGR inh: inhibitors of Schistosoma mansoni thioredoxin glutathione reductase | 360,000 tested, 3% active | AID 485364 | Potency, µM (doses to about 114 µM), actives largely listed as inhibitors | Q962Y6 | purified TGR, DTNB reduction, TNB absorbance 405 nm; also: nearly all actives have a fitted effect of over 60% in size
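TGR 20 nM + NADPH 100 uM (dispensed conc.), cpd preinc 15 min RT; start with NADPH (500 uM addition) then DTNB (15 mM addition). Kinetic TNB absorbance, 405 nm filter. Four-parameter Hill fit across titration.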
Numbers stand for hits; . = inactive; ? = inconclusive; / = no result shown. Unless noted, calls follow the shape of the dose curve; as a rule, active = well fitted curve in the direction sought with a large enough effect; inconclusive = small, poorly fitted or top-dose-only effect, or another doubt; inactive = no such curve, though single readings can be large; an effect the other way counts as inactive or inconclusive.

SMILES	HCMV antiviral	Pf growth 96h	Pf growth 48h	Giardia FBPA inh	Sm TGR inh
C=CCn1c(SCC(=O)Nc2ccc3c(c2)OCCO3)nc2cc(C(=O)O)ccc2c1=O	.	.	.	/	.
Cc1ccc(NC2CCCN(C(=O)Cc3nonc3C)C2)cc1C (centres undefined)	.	?	.	.	.
Cc1c(OCC(=O)NCC(O)c2ccccc2)ccc2c3c(c(=O)oc12)CCC3 (centres undefined)	.	11.7µM	.	/	.
Cc1ccccc1Oc1cc(NC(=O)CCCn2nc(C)c([N+](=O)[O-])c2C)cc([N+](=O)[O-])c1	?	15µM	?	.	.
Cc1ccc(CSCCNS(C)(=O)=O)cc1	.	/	.	.	.
COc1ccccc1N1CCN(c2nc(C)nc3c2oc2ccccc23)CC1	-82	.	?	.	.
Cc1cc(NC(=O)CSc2c3c(nc4ccccc24)CCC3)no1	.	.	/	.	.
CC(C)(C)NC(=O)CCN(/N=C/c1ccncc1)C1=NS(=O)(=O)c2ccccc21	?	.	?	.	.
COc1ccc2c(c1)[nH]c1c(N3CCSCC3)ncnc12	?	6.6µM	4.7µM	.	.
COc1cc(OC)c2c(-c3ccccc3)cc(=O)oc2c1C(CC(=O)N1CCCC1)c1ccc2c(c1)OCO2 (centres undefined)	.	?	9.3µM	.	.
COc1ccccc1NC(=O)C(C)N(C)CC(=O)Nc1cccc2ccccc12 (centres undefined)	.	/	/	/	/
Cc1cc(=O)[nH]c2c(C)cc(S(=O)(=O)N3CCOCC3)cc12	.	/	/	/	/
CCCCC[C@@H](C)N1C[C@@H](COCc2ccccc2)Oc2cc(N3CCC[C@@H]3CO)ccc2S1(=O)=O	.	/	/	/	/
Clc1ccccc1CNc1nc2ccccc2c2nc(-c3cccnc3)nn12	.	/	/	/	.
Cc1c(C#N)c2ccccc2n1CCOc1ccccc1F	.	2.9µM	1.2µM	.	.
Cc1cc2c(c(=O)n1Cc1ccccn1)C(c1ccc3c(c1)OCO3)C(C#N)=C(N)O2 (centres undefined)	.	.	.	.	.
CCC(C(=O)Nc1ccc(S(=O)(=O)N2CCN(C)CC2)cc1)c1ccccc1 (centres undefined)	.	/	/	/	/
O=C1CC(c2ccc(F)cc2)c2cc3c(cc2N1)CCC3 (centres undefined)	.	.	15µM	.	.
FC(F)(F)c1ccccc1NC(=S)Nn1cnnc1	.	.	.	/	.
O=[N+]([O-])c1cccc(/C=N/N=C\c2ccccc2)c1	.	13.1µM	.	.	.
NC(=O)COC(=O)c1ccccc1Nc1ccc(SC(F)F)cc1	.	.	.	.	.
COc1ccc(-c2nc(CS(=O)CC(=O)NCc3ccc(C)cc3)c(C)o2)cc1OC (centres undefined)	/	.	.	.	40µM
COc1cc(OC)c(Nc2nc3ccccc3nc2-n2nc(C)cc2C)cc1Cl	.	/	/	/	.
CCOc1ccc(C(CC(=O)O)NC(=O)Cc2ccc(Cl)cc2)cc1 (centres undefined)	.	3.3µM	.	.	.
Cc1[nH]c(=S)[nH]c(=O)c1CCCO	.	.	.	.	.
SMILES	HCMV antiviral	Pf growth 96h	Pf growth 48h	Giardia FBPA inh	Sm TGR inh
OC1CCCN(c2c3c(nc4cc(-c5cccc(Cl)c5)nn24)CCC3)C1 (centres undefined)	.	.	4.7µM	.	.
CN1CCN(C(=O)C[C@@H]2CC[C@@H]3[C@H](COC[C@@H](O)CN3Cc3cccc(Cl)c3)O2)CC1	.	/	/	/	/
O=C(CSc1nnc(-c2n[nH]c3ccccc23)n1-c1ccccc1)Nc1cccc(Cl)c1	-73	?	?	.	.
COC(=O)COc1ccc2oc(-c3ccc(OC)cc3)cc(=O)c2c1	.	/	/	/	.
NC1=NC[C@H](Cc2ccc(O)cc2)N1CCc1cccc2ccccc12	?	1µM	3.3µM	.	.
Cc1cc(C)c(OCC(=O)Nc2ccc(S(=O)(=O)N3CCOCC3)cc2)c(C)c1	.	?	?	/	.
CC(C)N1CCC1(C)C(=O)Nc1ccc(-n2cccc2)cc1 (centres undefined)	.	/	/	/	/
CCN1/C(=C/c2cc[n+](CCCS(=O)(=O)[O-])c3ccccc23)Sc2ccccc21	?	.	.	.	.
O=C(c1cc(C2CC2)nn1-c1ccccc1)N1CCN(c2ccccc2O)CC1	.	/	/	/	/
CCOC(=O)c1ccc(NC(=S)Nc2ccc(C)cc2)cc1	.	.	.	.	/
CCOC(=O)Cn1c(Br)nc2c1c(=O)[nH]c(=O)n2C	.	/	.	.	.
Cc1cn(CC(=O)NCC2CCCO2)c(=O)[nH]c1=O (centres undefined)	.	/	/	/	/
COc1cccc(-c2nc3sc4c(c3c(=O)[nH]2)CCCCC4)c1	.	.	.	.	.
C=CCc1cccc(/C=N/NC(=O)C(C)Nc2cccc(C)c2)c1O (centres undefined)	-80	.	13µM	.	.
CCC(=O)N1CCC2(CC1)Oc1ccc(F)cc1C(=O)C21CC(c2ccccc2)=NO1 (centres undefined)	.	?	.	.	50.1µM
CCN1CCN(CCCNC(=O)c2cc3c(=O)[nH]c4ccccc4c3s2)CC1	.	10µM	/	.	.
Cc1cc(C(=O)COc2cc(F)ccc2[N+](=O)[O-])c(C)n1CC1CCCO1 (centres undefined)	-66	/	/	/	/
CCCCNC(=O)C1C(c2ccccc2)=Nc2ccccc2N1C(=O)c1ccc(C)cc1 (centres undefined)	.	/	/	/	/
ClC(Cl)c1nnc(-c2ccccc2)c(-c2c[nH]c3ccccc23)n1	-86	9.3µM	?	.	.
O=C1/C(=C/c2ccc(N3CCOCC3)o2)SC(=Nc2ccccc2)N1CCc1c[nH]c2ccccc12	/	1.7µM	9.3µM	.	8.9µM
COCCn1cnc2c(c1=O)c1nc3ccccc3nc1n2/N=C/c1ccc(OC)c(OC)c1	.	2.62µM	1.65µM	.	.
CSc1ccccc1C(=O)C1CCCN(C(=O)CCN2CCCO2)C1 (centres undefined)	.	5.2µM	.	.	.
CCOC(=O)c1c(C)[nH]c(C)c1C(=O)CN1C(=O)NC2(CCCCCC2)C1=O	.	?	6.6µM	/	.
CCCn1c(NCc2cccc(OC)c2OC)nc2ccccc21	.	.	?	.	.
COc1ccc(NS(=O)(=O)c2ccc(NC(=O)c3ccc(CN4CCOCC4)cc3)cc2)cc1	-89	.	15µM	.	?
SMILES	HCMV antiviral	Pf growth 96h	Pf growth 48h	Giardia FBPA inh	Sm TGR inh
CCOc1ccc(OCC)c(C2C(C#N)=C(N)N(c3cccnc3)C3=C2C(=O)CC(C)(C)C3)c1 (centres undefined)	.	/	?	.	22.4µM
COc1ccc(-n2c(=O)c(C)nc3cnc(N4CCNCC4)nc32)cc1	/	/	/	.	/
O=C(N/N=C/C(Cl)=C/c1ccc([N+](=O)[O-])cc1)C(=O)Nc1ccc(C(=O)O)cc1	?	?	12µM	.	?
Cc1ccc(-n2nnnc2CCl)cc1	.	.	.	.	5.6µM
COc1ccc(NC(=O)CN2C(=O)CCc3cc(S(=O)(=O)N4CCOCC4)ccc32)c(OC)c1	.	/	/	/	.
O=C(O)c1ccc(-c2ccccc2C(F)(F)F)s1	/	/	/	.	/
